Test results taken from ChEMBL document CHEMBL1157539, “Thousands of chemical starting points for antimalarial lead identification” (Nature, 2010).
Values joined by “and” are separate entries in the source; they are usually repeats but may differ in a detail not shown here. Identical values can stand only once.

Tested on: Plasmodium falciparum
Assay: GSK_TCMDC: Inhibition of Plasmodium falciparum 3D7 in whole red blood cells, using parasite LDH activity as an index of growth. Test compounds present at 2uM
Format: functional

SMILES	Inhibition
COc1ccc(-c2nc(NC(=O)Cc3cccc(OC)c3)sc2C)cc1	100%
O=C(NCCCNc1nc2ccccc2[nH]1)c1cccc(OC(F)(F)F)c1	100%
COCCNCc1ccc(-c2cccc(CN(C(=O)NCCc3ccccc3)C3CCN(Cc4ccccc4)CC3)c2)cc1.O=C(O)C(F)(F)F	88%
COc1cc2nc(N3CCC(CNC(=O)c4ccc(-c5cccc(C#N)c5)cc4)CC3)nc(N)c2cc1OC	100%
CCC(C)NS(=O)(=O)c1ccc2nc(Nc3ccc(C)cc3)n(C3CCCCC3C)c2c1 (stereo not given)	95%
COc1ccc2nccc([C@@H](O)CN3CCC(NCc4nc5c(cc4Cl)SCC(=O)N5)C(F)C3)c2c1.Cl (stereo not given in full)	94% and 99%
O=C(CCN(Cc1ccco1)c1nc(-c2ccc(F)cc2)nc2ccccc12)NC1CC1	94%
Cc1nc(N)nc(N)c1CCCOc1ccccc1Cl	98%
O=C(Nc1ccc(-c2nc3ccccc3[nH]2)cc1)c1ccc(S(=O)(=O)N2CCCCC2)cc1	95%
C(=NN=c1cc(-c2ccccc2)[nH]c2ccccc12)c1cccnc1	87%
O=C(Nc1ccc(OC2CCN(Cc3ccc(F)cc3)CC2)c(Cl)c1)c1ccoc1.O=C(O)C(F)(F)F	89%
O=C(Nc1ccc(Oc2ccccc2)cc1)N1CCC(CCN2CCC(c3c[nH]c4ccccc34)CC2)CC1	100%
Cc1cc(=NN=CC=Cc2ccccc2)c2ccccc2[nH]1	100%
CC(=O)Nc1cc(C(=O)Nc2cccc(-c3csc(-c4nc5ccccc5[nH]4)c3)c2)ccc1C	94%
Cc1cc(N2CCCC2)nc(Nc2ccc(NC(=O)c3ccccc3C)cc2)n1	100%
CCOc1ccc(-c2noc(-c3c[nH]c4ccccc4c3=O)n2)cc1	99%
CCc1ccc(NC(=O)c2ccc(CN3CCCN(Cc4cccc(O)c4)CC3)cc2)cc1.O=C(O)C(F)(F)F	100%
COc1ccc(-c2cnc3[nH]cc(-c4ccc(C(=O)O)c(C)c4)c3c2)cn1.O=C(O)C(F)(F)F	99%
Cc1ccnc2nc(C(=O)Nc3cc(Cl)ccc3N3CCOCC3)nn12	84%
Clc1ccc(CNc2ccnc(NCc3ccc4c(c3)OCCCO4)n2)c(Cl)c1	94%

SMILES	Inhibition
Cn1nc(-c2ccc(NC(=O)Nc3cc(C(F)(F)F)ccc3F)c(F)c2)c2cnc(NCCCN3CCOCC3)nc21.O=C(O)C(F)(F)F	100%
O=C(O)C(F)(F)F.OC1CCCN(Cc2cccc(-c3ccc(-c4nc5ccccc5[nH]4)cc3)c2)C1 (stereo not given)	85%
O=[N+]([O-])c1cccc(-c2ccc(C=NNc3cc(N4CCCC4)nc(N4CCCC4)n3)o2)c1	100%
CN1C(C)(C)CC(NC(=O)c2ccc(-c3cc4cc(Cl)c(Cl)cc4[nH]3)o2)CC1(C)C	100%
O=C(O)C(=O)O.c1ccc(C2CCC(N3CCC(N4CCCC4)CC3)CC2)cc1 (stereo not given)	100%
CCC(COCc1ccc(Cl)cc1)N(C)CCN(C)C(CC)COCc1ccc(Cl)cc1.Cl (stereo not given)	95%
CCN(CC)/C(=N/C(=N)Nc1ccc(Br)cc1)NCCCCCCN/C(=N\C(=N)Nc1ccc(Br)cc1)N(CC)CC	96%
NCc1cccc(-c2ccccc2CNC2CCN(Cc3ccccc3)CC2)c1.O=C(O)C(F)(F)F	94%
O=C(O)C(F)(F)F.Oc1ccc(CCNc2nc(NCCOc3ccccc3-c3ccccc3)nc(N3CCNCC3)n2)cc1	93%
COc1ccc2nccc([C@@H](O)CN3CCC(NS(=O)(=O)c4cc5c(cc4Cl)SCC(=O)N5)CC3)c2c1.O=C(O)C(=O)O	88%
CCOC(=O)c1ccc(OCc2ccc(-c3ccccc3)cc2)cc1	96%
O=[N+]([O-])c1ccc2nc(Nc3cccc(C(F)(F)F)c3)c(Nc3cccc(C(F)(F)F)c3)nc2c1	100%
CSCCC(C(=O)O)N1C(=O)c2ccccc2C1=O (stereo not given)	91%
Cc1ccc(-c2cc(C(=O)Nc3ccc(S(=O)(=O)N(C)Cc4ccccc4)cc3)[nH]n2)c(O)c1	99%
O=C(Nc1cccc(CN2CCCN(Cc3cccc(Cl)c3)CC2)c1)c1ccc(Br)cc1.O=C(O)C(F)(F)F	92%
Cc1ccc(-c2nc3ccccc3o2)cc1NCc1cc(Cc2ccccc2)ccc1O	82%
COc1cc(-c2nc(-c3ccncc3)c(-c3ccc4c(c3)CCC4=NO)[nH]2)ccc1OCCN1CCN(C)CC1.Cl	99%
CCCCCN1CCC(NS(=O)(=O)c2cccc(C(=O)Nc3cccc(C(F)(F)F)c3)c2)C1.O=C(O)C(F)(F)F (stereo not given)	86%
CCCC(C)Nc1nc(C)cc(N[C@@H](Cc2ccccc2)C(=O)Nc2ccccc2)n1.O=C(O)C(F)(F)F (stereo not given in full)	100%
CC(C)C1c2ccc(O)cc2CC2C(=O)N(C3CCCCC3)C(=O)N21 (stereo not given)	95%
